Results as given in PubChem BioAssay AID1851 (National Center for Advancing Translational Sciences (NCATS), 2009).
Out of some 16,000 compounds screened, about 2,600 (16%) were called active. Roughly 20% stayed inconclusive and do not appear here. The call rests on the fitted dose curve; in most records, active means well fitted curve in the direction sought with a large enough effect; inconclusive means small, poorly fitted or top-dose-only effect, or effect the other way; inactive means no such curve, though single readings can be large or run the other way. These entries were drawn from the full list.

biological target: Cytochrome P450 2D6 (Homo sapiens) (UniProt P10635); assay: Cytochrome panel assay with activity outcomes; details: recombinant CYP, pro-luciferin dealkylation, luminescence, p450-cyp2d6; series mostly up to 57.1 µM; activity, negative = inhibition: at the top concentration
On the % scale 0 is the no-effect control and ±100 the full control effect.

Sequence of Cytochrome P450 2D6 (Homo sapiens) (P10635 whole entry, looked up): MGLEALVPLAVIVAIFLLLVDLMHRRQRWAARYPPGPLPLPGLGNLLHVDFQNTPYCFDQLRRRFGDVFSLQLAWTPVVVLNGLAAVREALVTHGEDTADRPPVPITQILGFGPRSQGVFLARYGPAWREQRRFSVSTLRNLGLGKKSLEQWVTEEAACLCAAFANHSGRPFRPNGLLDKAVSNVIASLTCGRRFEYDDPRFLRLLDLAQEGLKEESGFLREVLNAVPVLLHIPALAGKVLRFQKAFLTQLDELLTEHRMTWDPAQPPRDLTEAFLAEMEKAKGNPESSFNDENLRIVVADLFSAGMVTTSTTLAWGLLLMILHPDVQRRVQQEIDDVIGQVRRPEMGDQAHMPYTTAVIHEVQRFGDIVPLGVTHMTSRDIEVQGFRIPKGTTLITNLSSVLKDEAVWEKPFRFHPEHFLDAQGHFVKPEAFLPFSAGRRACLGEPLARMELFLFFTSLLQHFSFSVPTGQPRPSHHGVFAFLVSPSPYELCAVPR

activity, negative = inhibition, inactive:
COc1ccccc1S(=O)(=O)Nc1ccc(-c2nnc3n2CCCCC3)cc1 -3.25%
COC(=O)N1CCC2(CCN(Cc3nccs3)CC2)CC1 1.21%
O=C(Nc1ccccc1)N1CCC2(CC1)CCN(C(=O)c1csnn1)CC2 -11.4%
O=C(Nc1cccc(F)c1)N1CCCC2(CCNCC2)C1 -13.8%
C(=C1/CCCC2=C1Nc1ncnn1C2c1ccccc1)/c1ccccc1 (centres undefined) 2.54%
COc1cc(NC(=S)NC(=O)c2c(OC)cccc2OC)ccc1NC(=O)c1cccs1 -8.39%
COc1ccc2cc(C(=O)Nc3ccc(F)cc3)sc(=O)c2c1OC -20.8%
N#CCCn1c(=O)c(-c2ccc(Cl)cc2)nc2cnc(Oc3cccc(Cl)c3)nc21 8.48%
C[C@H]1/C=C\CC(=O)OC[C@H](C)C(=O)N2CCC[C@@H]2C(=O)OC1 -8.94% [at 11.4 µM]
O=C(O)CC[C@@H](C(=O)O)N1C(=O)[C@@H]2[C@@H]3CC[C@H](C3)[C@@H]2C1=O 13.3% [at 11.4 µM]
O=C(O)CCCSc1ccccc1 0.436% [at 11.4 µM]
O=C(O)C12CC3(C(=O)O)CC(C(=O)O)(CC(C(=O)O)(C1)C3=O)C2=O -4.61% [at 11.4 µM]
NNC(=O)Cc1cccnc1 8.36% [at 11.4 µM]
Cc1cc(Cl)nc(NC(=O)CSc2ccc(Cl)cc2)n1 18.7% [at 11.4 µM]
COc1cccc(-c2nccc(NCc3cnc(C)cn3)n2)c1 -11.9%
COCCN(C(=O)C(C)C)c1nnc(-c2ccc(C)cc2)s1 20.1%

AC50, active:
CCCCCC1=C2CNC(CC(C)C)(C(=O)OC)C=C2C(C)C1=O (centres undefined) 5.01 µM
CC(C)(C)c1ccc(C(=O)N2CCC(C(=O)NCCC3=CCCCC3)CC2)cc1 22.4 µM
CCOC(=O)CCN1C(=O)[C@H]2[C@H]3[C@H](O)[C@H](O)C/C(=N/O[C@@H]4O[C@@H](COC(C)=O)[C@@H](OC(C)=O)[C@@H](OC(C)=O)[C@H]4OC(C)=O)[C@H]3CC[C@@H]2C1=O 3.16 µM
